The supplement of paper PMC10849652
Targets with a hit are over-represented here; the source holds about 7,900 in all. About 0.6% of all pairs of compound and target were hits. Values without a mark were called inactive.

Assays:
Experiment in all cases: log2 fold change, soluble protein after heating vs DMSO (PISA); higher = thermal stabilisation; K562 cells, 10 uM, 30 min; active = over 0.2 and 3.5 SD of the protein, either way, in both replicates (recomputed)
[1] = compound: CC[C@@H]1C(=O)N(C)c2cnc(Nc3ccc(C(=O)NC4CCN(C)CC4)cc3OC)nc2N1C1CCCC1
Method in brief: (§1)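 Soluble protein was defined as the supernatant after 21,000xg for 90 min. It came from K562 cells at 2×10^6 cells/mL given 10 μM compound for 30 min, heated in aliquots for 3 min across 48°C-58°C, pooled, and extracted in PBS with 0.5% NP-40 at 4°C, and was quantified by TMTpro 16plex LC-MS/MS with equalised channel sums. Thermal stability against control samples, from duplicates, is reported as log2 fold change.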

[2] = compound: CC[C@@H]1C(=O)N(C)c2cnc(Nc3ccc(C(=O)N[C@H]4CC[C@H](N5CCN(CC6CC6)CC5)CC4)cc3OC)nc2N1C(C)C [volasertib]
Method in brief: as §1

[3] = compound: CC[C@H](C)N1C=C(C2=C(C=C(C=C21)C3=CN=C(C=C3)N4CCNCC4)C(=O)NCC5=C(C=C(NC5=O)C)C)C
Method in brief: as §1

[4] = compound: CC[C@H](C)[C@@H](C(=O)N[C@@H]([C@@H](C)O)C(=O)N[C@@H](CC(C)C)C(=O)[C@]1(CO1)C)NC(=O)[C@H]([C@@H](C)CC)N(C)C(=O)C [epoxomicin]
Method in brief: as §1

[5] = compound: CCn1c(C(=O)N(C2CC2)C2CC2)cc2c3c(ncn3C)c(Nc3cc(C)n(C)n3)nc21
Method in brief: as §1

[6] = compound: CCn1cc(-c2ccnc3[nH]c(-c4cccc(CN(C)C)c4)cc23)c(-c2ccc(NC(=O)N(C)C)cc2)n1
Method in brief: as §1

[7] = compound: CN(C)CC(=O)Nc1ccc2[nH]c(=O)c3ccccc3c2c1
Method in brief: as §1

[8] = compound: CN(CCOC1=CC=C(C=C1)C[C@H]2C(=O)NC(=O)S2)C3=CC=CC=N3 (racemic) [rosiglitazone]
Method in brief: as §1

[9] = compound: CN1C2=C(C3=C1C(=O)N(N=C3)CC4=CC(=CC=C4)N)SC(=C2)S(=O)C
Method in brief: as §1

[10] = compound: CN1CCC(CNc2ccc3ncc(-c4cccc(OC(F)(F)F)c4)n3n2)CC1
Method in brief: as §1

[11] = compound: CN1CCN(CCOc2cc(OC3CCOCC3)c3c(Nc4c(Cl)ccc5c4OCO5)ncnc3c2)CC1 [saracatinib]
Method in brief: as §1

[12] = compound: CN1CCN(c2nc(C3=C(c4c[nH]c5ccccc45)C(=O)NC3=O)c3ccccc3n2)CC1 [sotrastaurin]
Method in brief: as §1

[13] = compound: CN1CC[C@H](c2c(O)cc(O)c3c(=O)cc(-c4ccccc4Cl)oc23)[C@H](O)C1 [alvocidib]
Method in brief: as §1

[14] = compound: CN1CCc2c(c3ccccc3n2Cc2ccc(C(=O)NO)cc2)C1 [Tubastatin A]
Method in brief: as §1

[15] = compound: CNC(=O)C1=CC=CC=C1NC2=NC(=NC=C2Cl)NC3=C(C=C(C=C3)N4CCOCC4)OC
Method in brief: as §1

[16] = compound: CNC(=O)c1ccc(Nc2ncc(C(F)(F)F)c(NCc3nccnc3N(C)S(C)(=O)=O)n2)cc1 [defactinib]
Method in brief: as §1

[17] = compound: CNCc1ccc(-c2[nH]c3cc(F)cc4c3c2CCNC4=O)cc1 [rucaparib]
Method in brief: as §1

[18] = compound: CNc1nc(-c2ccc3c(N)n[nH]c3c2)cc(N2C[C@@H](C(=O)NC3CCCCC3)CC[C@H]2C)n1
Method in brief: as §1

[19] = compound: COC(=O)N[C@@H](C)CNc1nccc(-c2cn(C(C)C)nc2-c2cc(Cl)cc(NS(C)(=O)=O)c2F)n1 [encorafenib]
Method in brief: as §1

[20] = compound: COC(=O)[C@H](CCSC)NC(=O)C1=C(C=C(C=C1)NC[C@H](CS)N)C2=CC=CC=C2
Method in brief: as §1

UniProt Q6P3S6, sequence (Q6P3S6 whole entry, looked up): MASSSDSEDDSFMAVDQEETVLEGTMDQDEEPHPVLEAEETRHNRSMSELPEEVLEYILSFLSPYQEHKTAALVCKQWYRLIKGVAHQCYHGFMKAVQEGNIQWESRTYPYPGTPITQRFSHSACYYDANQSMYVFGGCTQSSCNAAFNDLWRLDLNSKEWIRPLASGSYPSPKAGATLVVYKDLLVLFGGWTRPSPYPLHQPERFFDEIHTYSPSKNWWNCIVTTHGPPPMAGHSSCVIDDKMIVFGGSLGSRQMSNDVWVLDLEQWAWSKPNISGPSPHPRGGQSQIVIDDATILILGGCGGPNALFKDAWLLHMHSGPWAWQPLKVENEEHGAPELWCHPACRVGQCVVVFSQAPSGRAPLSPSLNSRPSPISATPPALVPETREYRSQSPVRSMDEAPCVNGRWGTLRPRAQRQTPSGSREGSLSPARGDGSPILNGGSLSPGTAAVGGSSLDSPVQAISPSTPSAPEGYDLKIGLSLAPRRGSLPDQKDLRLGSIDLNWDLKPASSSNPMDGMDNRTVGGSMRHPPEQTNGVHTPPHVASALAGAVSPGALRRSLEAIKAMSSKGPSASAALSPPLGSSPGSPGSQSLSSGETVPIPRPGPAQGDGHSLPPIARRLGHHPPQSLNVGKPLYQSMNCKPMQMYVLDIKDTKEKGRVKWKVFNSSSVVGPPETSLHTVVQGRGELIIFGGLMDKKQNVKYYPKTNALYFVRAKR
UniProt Q5SSJ5, sequence (Q5SSJ5 whole entry, looked up): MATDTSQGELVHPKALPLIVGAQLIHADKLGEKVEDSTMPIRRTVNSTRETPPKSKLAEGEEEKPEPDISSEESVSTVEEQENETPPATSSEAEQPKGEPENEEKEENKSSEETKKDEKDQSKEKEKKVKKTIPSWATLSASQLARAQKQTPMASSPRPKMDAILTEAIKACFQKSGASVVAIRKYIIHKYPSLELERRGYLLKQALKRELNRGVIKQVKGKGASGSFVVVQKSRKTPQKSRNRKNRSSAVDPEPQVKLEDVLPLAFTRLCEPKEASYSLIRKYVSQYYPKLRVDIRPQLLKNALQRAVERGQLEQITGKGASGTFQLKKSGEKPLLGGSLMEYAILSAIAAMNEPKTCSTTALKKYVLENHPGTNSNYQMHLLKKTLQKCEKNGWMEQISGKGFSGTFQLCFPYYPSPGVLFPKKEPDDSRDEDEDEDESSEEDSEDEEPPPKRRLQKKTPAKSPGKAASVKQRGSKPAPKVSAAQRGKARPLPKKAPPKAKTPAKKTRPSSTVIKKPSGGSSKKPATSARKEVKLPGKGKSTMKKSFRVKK
UniProt P00367, sequence (P00367 whole entry, looked up): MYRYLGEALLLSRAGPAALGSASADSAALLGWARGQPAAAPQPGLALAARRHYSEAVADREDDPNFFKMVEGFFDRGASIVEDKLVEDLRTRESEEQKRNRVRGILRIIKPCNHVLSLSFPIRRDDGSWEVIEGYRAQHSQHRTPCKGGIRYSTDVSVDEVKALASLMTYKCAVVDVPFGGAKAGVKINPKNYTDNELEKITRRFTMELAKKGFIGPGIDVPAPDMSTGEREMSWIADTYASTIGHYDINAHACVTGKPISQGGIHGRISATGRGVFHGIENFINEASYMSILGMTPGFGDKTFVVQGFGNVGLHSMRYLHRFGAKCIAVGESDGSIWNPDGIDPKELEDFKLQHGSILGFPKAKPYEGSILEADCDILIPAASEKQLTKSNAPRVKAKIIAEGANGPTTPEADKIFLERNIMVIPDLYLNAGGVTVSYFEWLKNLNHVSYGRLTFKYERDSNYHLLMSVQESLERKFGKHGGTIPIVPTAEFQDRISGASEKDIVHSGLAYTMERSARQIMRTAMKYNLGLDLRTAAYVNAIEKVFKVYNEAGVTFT
UniProt Q9UJ14, sequence (Q9UJ14 whole entry, looked up): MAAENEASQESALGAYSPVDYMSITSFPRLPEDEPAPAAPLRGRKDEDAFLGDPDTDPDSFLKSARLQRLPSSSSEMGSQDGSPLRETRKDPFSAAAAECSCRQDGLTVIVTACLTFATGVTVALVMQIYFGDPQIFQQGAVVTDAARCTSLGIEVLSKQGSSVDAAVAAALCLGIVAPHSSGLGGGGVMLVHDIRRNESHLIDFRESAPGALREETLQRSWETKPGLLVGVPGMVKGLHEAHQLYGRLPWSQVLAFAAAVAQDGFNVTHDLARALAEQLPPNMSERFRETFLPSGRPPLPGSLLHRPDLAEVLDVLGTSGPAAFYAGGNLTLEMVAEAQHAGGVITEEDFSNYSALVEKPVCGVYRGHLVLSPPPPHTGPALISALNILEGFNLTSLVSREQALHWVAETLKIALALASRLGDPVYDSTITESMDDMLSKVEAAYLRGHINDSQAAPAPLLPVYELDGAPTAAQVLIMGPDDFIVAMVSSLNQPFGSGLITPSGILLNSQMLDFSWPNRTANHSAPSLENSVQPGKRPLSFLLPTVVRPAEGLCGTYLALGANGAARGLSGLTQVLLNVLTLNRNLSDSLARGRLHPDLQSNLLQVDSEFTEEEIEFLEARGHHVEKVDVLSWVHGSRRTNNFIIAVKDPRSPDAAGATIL
UniProt Q86UX7, sequence (Q86UX7 whole entry, looked up): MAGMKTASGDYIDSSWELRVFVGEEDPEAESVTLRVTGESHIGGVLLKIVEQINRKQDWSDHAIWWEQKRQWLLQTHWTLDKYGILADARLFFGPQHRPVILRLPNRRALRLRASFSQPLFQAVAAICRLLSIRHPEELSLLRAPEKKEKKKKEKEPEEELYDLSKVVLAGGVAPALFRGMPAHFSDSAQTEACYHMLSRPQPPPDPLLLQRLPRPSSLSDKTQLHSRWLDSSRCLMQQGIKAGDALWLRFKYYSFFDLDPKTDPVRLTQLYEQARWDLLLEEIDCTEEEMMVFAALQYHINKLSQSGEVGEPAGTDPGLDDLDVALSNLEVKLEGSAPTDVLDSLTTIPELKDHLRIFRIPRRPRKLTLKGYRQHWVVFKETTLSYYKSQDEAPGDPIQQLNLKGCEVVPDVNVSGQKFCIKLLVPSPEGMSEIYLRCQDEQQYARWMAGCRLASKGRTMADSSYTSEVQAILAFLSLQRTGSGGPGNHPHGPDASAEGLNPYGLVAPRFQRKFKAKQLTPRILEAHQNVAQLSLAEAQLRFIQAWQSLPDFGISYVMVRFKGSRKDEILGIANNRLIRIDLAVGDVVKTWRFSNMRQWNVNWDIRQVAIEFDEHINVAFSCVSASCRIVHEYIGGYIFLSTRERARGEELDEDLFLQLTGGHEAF
UniProt Q9H0R4, sequence (Q9H0R4 whole entry, looked up): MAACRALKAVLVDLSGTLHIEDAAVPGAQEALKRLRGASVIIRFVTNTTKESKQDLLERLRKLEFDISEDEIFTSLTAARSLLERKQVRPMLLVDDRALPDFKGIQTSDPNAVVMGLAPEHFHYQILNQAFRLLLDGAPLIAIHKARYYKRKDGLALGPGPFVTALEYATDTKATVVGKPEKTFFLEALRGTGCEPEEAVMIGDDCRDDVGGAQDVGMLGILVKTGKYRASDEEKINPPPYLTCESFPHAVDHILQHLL
UniProt P55795, sequence (P55795 whole entry, looked up): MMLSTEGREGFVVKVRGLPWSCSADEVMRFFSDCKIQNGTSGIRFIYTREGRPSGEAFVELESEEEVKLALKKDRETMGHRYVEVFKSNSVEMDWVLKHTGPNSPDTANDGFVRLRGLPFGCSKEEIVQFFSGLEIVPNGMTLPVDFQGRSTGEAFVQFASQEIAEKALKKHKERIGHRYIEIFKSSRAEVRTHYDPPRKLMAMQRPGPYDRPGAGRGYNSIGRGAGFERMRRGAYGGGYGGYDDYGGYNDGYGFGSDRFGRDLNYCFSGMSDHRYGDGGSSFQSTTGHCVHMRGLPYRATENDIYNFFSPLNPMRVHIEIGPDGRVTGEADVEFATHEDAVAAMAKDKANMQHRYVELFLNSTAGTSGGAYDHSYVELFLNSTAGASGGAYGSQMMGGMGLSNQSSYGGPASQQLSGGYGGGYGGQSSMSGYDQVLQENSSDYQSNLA
UniProt Q53FT3, sequence (Q53FT3 whole entry, looked up): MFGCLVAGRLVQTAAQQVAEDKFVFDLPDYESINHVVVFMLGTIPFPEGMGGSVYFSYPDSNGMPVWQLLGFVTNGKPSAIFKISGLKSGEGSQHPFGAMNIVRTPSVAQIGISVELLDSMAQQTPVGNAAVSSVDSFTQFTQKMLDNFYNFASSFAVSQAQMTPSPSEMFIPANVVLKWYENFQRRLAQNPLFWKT
UniProt Q70Z53, sequence (Q70Z53 whole entry, looked up): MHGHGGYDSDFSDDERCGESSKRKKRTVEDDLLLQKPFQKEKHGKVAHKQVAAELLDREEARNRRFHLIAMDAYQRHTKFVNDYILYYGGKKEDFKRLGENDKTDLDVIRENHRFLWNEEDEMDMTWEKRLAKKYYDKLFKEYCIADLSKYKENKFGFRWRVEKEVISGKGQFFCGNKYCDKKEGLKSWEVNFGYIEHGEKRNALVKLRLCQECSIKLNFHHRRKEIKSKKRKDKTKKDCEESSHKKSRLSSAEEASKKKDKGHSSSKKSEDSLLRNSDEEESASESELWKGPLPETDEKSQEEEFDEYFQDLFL
UniProt O76003, sequence (O76003 whole entry, looked up): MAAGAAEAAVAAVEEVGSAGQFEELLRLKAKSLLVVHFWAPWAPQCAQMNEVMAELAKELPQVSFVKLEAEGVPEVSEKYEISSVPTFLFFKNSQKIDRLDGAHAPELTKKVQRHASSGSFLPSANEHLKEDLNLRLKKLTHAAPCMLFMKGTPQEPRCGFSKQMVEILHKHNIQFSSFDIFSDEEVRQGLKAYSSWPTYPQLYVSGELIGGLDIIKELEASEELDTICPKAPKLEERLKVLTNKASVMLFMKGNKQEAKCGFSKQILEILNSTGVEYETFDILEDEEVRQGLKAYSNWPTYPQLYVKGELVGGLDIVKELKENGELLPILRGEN
UniProt Q9Y3D6, sequence (Q9Y3D6 whole entry, looked up): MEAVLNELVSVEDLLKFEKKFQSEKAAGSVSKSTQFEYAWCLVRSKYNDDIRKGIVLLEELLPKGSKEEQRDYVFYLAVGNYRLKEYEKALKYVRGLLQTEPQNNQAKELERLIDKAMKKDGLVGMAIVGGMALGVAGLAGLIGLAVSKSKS

| Target | log2 fold change [1] | log2 fold change [2] | log2 fold change [3] | log2 fold change [4] | log2 fold change [5] | log2 fold change [6] | log2 fold change [7] | log2 fold change [8] | log2 fold change [9] | log2 fold change [10] | log2 fold change [11] | log2 fold change [12] | log2 fold change [13] | log2 fold change [14] | log2 fold change [15] | log2 fold change [16] | log2 fold change [17] | log2 fold change [18] | log2 fold change [19] | log2 fold change [20] |
| --- | --- | --- | --- | --- | --- | --- | --- | --- | --- | --- | --- | --- | --- | --- | --- | --- | --- | --- | --- | --- |
| GLUD2 (UniProt P49448) | 0.13 | 0.252 | 0.068 | -0.07 | 0.034 | -0.219 | 0.021 | 0.002 | -0.022 | 0.071 | 0.305 (active) | 0.056 | -0.017 | -0.016 | 0.051 | 0.008 | 0.003 | 0.178 | -0.117 | -0.042 |
| FBXO42 (UniProt Q6P3S6) | 0.093 | 0.011 | 0.028 | 0.056 | -0.031 | 0.002 | -0.019 | 0.027 | 0.032 | 0.021 | -0.032 | 0.051 | -0.107 | 0 | -0.067 | -0.165 | -0.073 | 0.139 | 0.03 | 0.012 |
| HP1BP3 (UniProt Q5SSJ5) | 0.122 | 0.054 | -0.11 | -0.016 | -0.015 | 0.013 | 0.046 | -0.037 | 0.126 | 0.038 | -0.045 | -0.071 | 0.039 | 0.06 | -0.045 | 0.227 | -0.041 | -0.001 | 0.075 | -0.098 |
| HIKESHI (UniProt Q53FT3) | -0.116 | -0.178 | 0.022 | -0.013 | -0.015 | 0.001 | 0.008 | 0.035 | -0.018 | 0.077 | 0.03 | 0.043 | -0.068 | -0.01 | 0.046 | -0.038 | 0.029 | -0.003 | 0.024 | 0.028 |
| GUK1 isoform 2 (UniProt Q16774) | -0.116 | 0.081 | 0.097 | 0.12 | -0.151 | -0.167 | 0.049 | 0.158 | 0 | 0.071 | 0.001 | -0.223 | -0.092 | 0.064 | 0.027 | -0.162 | 0.175 | 0.026 | -0.079 | 0 |
| FERMT3 (UniProt Q86UX7) | -0.07 | -0.262 (active) | 0.053 | 0.019 | -0.018 | -0.04 | 0.045 | 0.059 | -0.021 | -0.149 | 0.019 | -0.016 | -0.055 | -0.003 | 0.008 | -0.069 | -0.003 | 0.036 | 0.063 | -0.03 |
| GLRX3 (UniProt O76003) | -0.164 | -0.331 (active) | 0.066 | 0.018 | 0.027 | -0.025 | -0.011 | 0.014 | -0.03 | -0.03 | -0.017 | -0.066 | -0.071 | 0.015 | 0.053 | -0.091 | -0.063 | -0.023 | 0.029 | -0.03 |
| HDHD2 (UniProt Q9H0R4) | 0.011 | 0.049 | -0.007 | 0.073 | -0.012 | -0.063 | 0.053 | 0.017 | -0.058 | -0.096 | -0.004 | -0.077 | -0.028 | -0.016 | -0.017 | 0 | -0.049 | -0.048 | 0.016 | -0.018 |
| IFT74 (UniProt Q96LB3) | 0.125 | 0.01 | -0.319 | -0.061 | -0.057 | 0 | -0.051 | 0.031 | 0.025 | -0.05 | -0.079 | -0.001 | 0.048 | 0.259 | -0.223 | 0.028 | 0.06 | 0.003 | -0.055 | 0.075 |
| GGT7 (UniProt Q9UJ14) | 0.029 | -0.063 | -0.069 | 0.079 | -0.013 | -0.124 | 0.081 | 0.005 | 0.02 | 0.023 | 0.066 | 0.051 | -0.049 | 0.053 | -0.042 | -0.027 | -0.038 | -0.091 | 0 | -0.011 |
| FNTA (UniProt P49354) | 0.123 | 0.362 (active) | 0.006 | 0.019 | 0.032 | -0.074 | 0.012 | 0.036 | -0.03 | 0.015 | 0.084 | 0.141 | -0.006 | -0.068 | -0.028 | 0.019 | -0.243 | -0.016 | -0.239 | 0.561 (active) |
| GALC (UniProt P54803) | -0.275 (active) | -0.959 (active) | -0.009 | 0.042 | 0.012 | 0.096 | 0.01 | -0.006 | -0.011 | -0.403 (active) | 0.033 | 0.047 | -0.03 | -0.028 | -0.003 | 0.017 | -0.091 | -0.015 | 0.024 | -0.005 |
| FRA10AC1 isoform 3 (UniProt Q70Z53) | -0.086 | -0.613 (active) | -0.034 | 0.041 | -0.058 | 0.025 | -0.013 | 0.115 | 0.093 | 0.057 | 0.125 | 0.133 | 0.132 | -0.023 | -0.01 | 0 | -0.035 | -0.196 | -0.103 | -0.067 |
| HNRNPH2 (UniProt P55795) | -0.119 | -0.667 (active) | 0.073 | -0.004 | -0.202 | 0 | 0.069 | 0.038 | 0.087 | -0.06 | -0.065 | -0.081 | -0.106 | 0.101 | -0.079 | -0.173 | 0.002 | -0.001 | 0.02 | -0.068 |
| FIS1 (UniProt Q9Y3D6) | 0.005 | 0.046 | -0.023 | -0.002 | 0.025 | 0.008 | 0.01 | 0.016 | -0.189 | -0.075 | 0.333 (active) | 0.016 | -0.11 | -0.021 | -0.012 | -0.063 | 0.004 | 0.182 | -0.049 | -0.022 |
| GLUD1 (UniProt P00367) | 0.146 | 0.25 | 0.034 | 0.024 | 0.126 | -0.054 | 0 | -0.007 | -0.128 | 0.102 | 0.161 | 0.14 | -0.002 | -0.04 | 0.096 | 0.041 | -0.099 | 0.089 | -0.056 | 0.002 |
